# Paper PMC4242493, “Sequence specificity incompletely defines the genome-wide occupancy of Myc”
# Whole data set: some 33,000 sequences, median “normalized occupancy” near 0.075, cut for the highest 2% near 0.095. The sample holds the highest values, similar sequences and a random draw of the others, so the mix is not that of the screen.
# Target: MaxL homodimer (Homo sapiens, UniProt P61244 1-160)
# Assay: universal protein-binding microarray (PBM); PBS-based mixture, 10 nM His-tagged protein dimer, 2% milk, 200 ng/uL BSA, 50 ng/uL salmon testes DNA, 0.02% TX-100; detection with Alexa 488 anti-His antibody;; high values mean tight binding
# Settings: protein: recombinant; tags: C-terminal His-tag (pET21a); chain copies: 2; dsDNA, one strand shown
# Method in brief: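 His-tagged protein dimer at 10 nM was incubated on Agilent 4 x 44 K arrays with the 'all 10-mer' universal design. Bound protein was tagged with 10 ng/μL fluorophore-conjugated anti-His antibody, and arrays were scanned on a GenePix 4400A. Binding occupancy for each 8-mer is its fluorescence intensity normalised to the highest-ranked 8-mer's intensity.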
# Chain of MaxL homodimer (P61244 whole entry): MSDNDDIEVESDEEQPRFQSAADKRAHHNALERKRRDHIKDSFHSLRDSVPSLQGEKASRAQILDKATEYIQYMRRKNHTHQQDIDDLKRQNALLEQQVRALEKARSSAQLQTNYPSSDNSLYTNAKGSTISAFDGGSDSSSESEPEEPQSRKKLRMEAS
row,Sequence,binding signal
1,TCCCTCCA,0.075 normalized occupancy
2,ATGATAAA,0.0793 normalized occupancy
3,CCACCTTC,0.0757 normalized occupancy
4,AGGAGATG,0.0762 normalized occupancy
5,ACATGATC,0.101 normalized occupancy
6,CAAGGGAA,0.0781 normalized occupancy
7,CTAATGTC,0.0828 normalized occupancy
8,AATGGGAA,0.0775 normalized occupancy
9,ACCATGGA,0.0861 normalized occupancy
10,CATGTTTC,0.0831 normalized occupancy
11,CCCGCGCC,0.0733 normalized occupancy
12,AAACGTAT,0.0746 normalized occupancy
13,GCGTGTGA,0.0941 normalized occupancy
14,TAATGCTA,0.0758 normalized occupancy
15,CCCCATTC,0.0826 normalized occupancy
16,AGATGCCG,0.0739 normalized occupancy
17,GCAACACA,0.0795 normalized occupancy
18,CTACCCGA,0.0741 normalized occupancy
19,GATGCTGC,0.078 normalized occupancy
20,ACTATAAC,0.0847 normalized occupancy
21,AAGCATAG,0.0734 normalized occupancy
22,CACGTTTA,0.0986 normalized occupancy
23,CCATGAGA,0.0896 normalized occupancy
24,ATAGCTTC,0.074 normalized occupancy
25,CACGCGAG,0.111 normalized occupancy

row,Sequence,binding signal
1,CCGTGCAG,0.0778 normalized occupancy
2,CACACGTA,0.0925 normalized occupancy
3,GTACGTGA,0.078 normalized occupancy
4,CCAAGCTA,0.0731 normalized occupancy
5,ACCTCATG,0.113 normalized occupancy
6,CCATGGGG,0.0949 normalized occupancy
7,ATGTGTCG,0.0903 normalized occupancy
8,GGTCAGGA,0.0732 normalized occupancy
9,AAGAACAT,0.08 normalized occupancy
10,CCATGATC,0.0848 normalized occupancy
11,CTACCACA,0.0867 normalized occupancy
12,CACACGCC,0.0955 normalized occupancy
13,CCATGGTA,0.0851 normalized occupancy
14,TACGTGAA,0.0794 normalized occupancy
15,ACGCGCTG,0.077 normalized occupancy
16,CACTTCGC,0.0739 normalized occupancy
17,GATATGCA,0.0792 normalized occupancy
18,ACGCACAT,0.0968 normalized occupancy
19,GAGGTGGC,0.0764 normalized occupancy
20,CTCATGTA,0.0936 normalized occupancy
21,GCTCGTGA,0.0843 normalized occupancy
22,CAACGAGA,0.0767 normalized occupancy
23,CACGTTAC,0.115 normalized occupancy
24,ACATGGTA,0.104 normalized occupancy
25,AAACGTAG,0.0771 normalized occupancy

row,Sequence,binding signal
1,AAGTGGCT,0.072 normalized occupancy
2,TTACTAAA,0.0728 normalized occupancy
3,ACGGGACA,0.0774 normalized occupancy
4,AATCACCT,0.0853 normalized occupancy
5,AATGTGCC,0.0816 normalized occupancy
6,ACAGCGTG,0.123 normalized occupancy
7,ACACATCC,0.0784 normalized occupancy
8,AACCTCTA,0.0738 normalized occupancy
9,CCACGCCA,0.0991 normalized occupancy
10,AATAGTAA,0.0776 normalized occupancy
11,AAGTGGGA,0.0771 normalized occupancy
12,CTGTGATA,0.0741 normalized occupancy
13,AATTTCTA,0.0767 normalized occupancy
14,ATCGTGCG,0.0851 normalized occupancy
15,GAACATGA,0.0904 normalized occupancy
16,CTGGTCGC,0.0732 normalized occupancy
17,CCTCGCCG,0.0725 normalized occupancy
18,ATATGATC,0.0857 normalized occupancy
19,AAAGCACG,0.0922 normalized occupancy
20,GGAGAGCA,0.0742 normalized occupancy
21,GGACGGCA,0.0718 normalized occupancy
22,AATGCTTA,0.0806 normalized occupancy
23,AGATGCCA,0.0772 normalized occupancy
24,GCACGTCC,0.0788 normalized occupancy
25,CGCAGTAC,0.0724 normalized occupancy

row,Sequence,binding signal
1,AGTGCCTC,0.0729 normalized occupancy
2,AATGCTGC,0.0788 normalized occupancy
3,ACTGTTTC,0.0744 normalized occupancy
4,GCGACAGC,0.0756 normalized occupancy
5,ACCATGAG,0.0976 normalized occupancy
6,AAATGTGC,0.0962 normalized occupancy
7,CTATGCTA,0.0768 normalized occupancy
8,ACATGGAC,0.0847 normalized occupancy
9,TATATGCA,0.0896 normalized occupancy
10,CGAATGCG,0.0744 normalized occupancy
11,AGCACGCC,0.0846 normalized occupancy
12,GCAAGGTA,0.0757 normalized occupancy
13,CGACGTGC,0.083 normalized occupancy
14,CGGCACAA,0.0773 normalized occupancy
15,TCTCCAAA,0.0803 normalized occupancy
16,AACGCGCG,0.0803 normalized occupancy
17,CATGGTAC,0.0998 normalized occupancy
18,ATGCCCGG,0.0744 normalized occupancy
19,TCATGCAA,0.0829 normalized occupancy
20,CATGGGGA,0.1 normalized occupancy
21,ATGTTGCA,0.0888 normalized occupancy
22,GTTACGTA,0.0751 normalized occupancy
23,GCCCCACA,0.0784 normalized occupancy
24,AATGTGCG,0.0957 normalized occupancy
25,TACGCATA,0.0842 normalized occupancy

row,Sequence,binding signal
1,CGGTACAC,0.0815 normalized occupancy
2,ACAGGTGG,0.0985 normalized occupancy
3,CAACAATC,0.0759 normalized occupancy
4,CCTTGTCC,0.0743 normalized occupancy
5,ACCCGTCA,0.0779 normalized occupancy
6,GCATGCAA,0.0988 normalized occupancy
7,CCCCACGG,0.0843 normalized occupancy
8,CCGACTTA,0.0735 normalized occupancy
9,ACATAGCA,0.0807 normalized occupancy
10,ATACATGG,0.0876 normalized occupancy
11,ACAGCATC,0.0767 normalized occupancy
12,ACGTGGCG,0.107 normalized occupancy
13,AGGACCAT,0.0823 normalized occupancy
14,CACCGTGC,0.0868 normalized occupancy
15,CGTACGCC,0.0757 normalized occupancy
16,GCATTAGC,0.0727 normalized occupancy
17,AACCACGC,0.0983 normalized occupancy
18,CTACATGC,0.089 normalized occupancy
19,ACAATGTA,0.085 normalized occupancy
20,CCTTAGCC,0.0725 normalized occupancy
21,CCACACCA,0.0899 normalized occupancy
22,AATGTGTC,0.095 normalized occupancy
23,GCACGAGA,0.098 normalized occupancy
24,CTCGCACC,0.0733 normalized occupancy
25,CACATATG,0.095 normalized occupancy

row,Sequence,binding signal
1,CAAACGTG,0.103 normalized occupancy
2,ACTCGTGC,0.0933 normalized occupancy
3,GGAGTGCA,0.0787 normalized occupancy
4,CCACCGAA,0.0733 normalized occupancy
5,CATGCATA,0.0989 normalized occupancy
6,CACGAGTA,0.103 normalized occupancy
7,ACGTAGCG,0.0805 normalized occupancy
8,GCGTGACC,0.103 normalized occupancy
9,CCGTCTAA,0.0757 normalized occupancy
10,AGGTGGGG,0.0822 normalized occupancy
11,CCCGTGGA,0.0823 normalized occupancy
12,AATGCATT,0.0797 normalized occupancy
13,AGGTGTTG,0.0828 normalized occupancy
14,ACATGCTG,0.124 normalized occupancy
15,GGATGCTA,0.0763 normalized occupancy
16,GCCATGCC,0.0963 normalized occupancy
17,TCATTGCA,0.0829 normalized occupancy
18,GAGCATGC,0.113 normalized occupancy
19,CTTTCTGC,0.0723 normalized occupancy
20,ACGTCGTC,0.0822 normalized occupancy
21,GTCGTGGA,0.0856 normalized occupancy
22,AATCCACG,0.0813 normalized occupancy
23,CTGGTCAC,0.0773 normalized occupancy
24,AATGGTCA,0.0816 normalized occupancy
25,AGGACAAG,0.0738 normalized occupancy

row,Sequence,binding signal
1,CTGAAAAC,0.0806 normalized occupancy
2,AGTCTCGA,0.0741 normalized occupancy
3,AGGTGGGC,0.0818 normalized occupancy
4,GCATTCTA,0.0844 normalized occupancy
5,AGAGTCGC,0.0764 normalized occupancy
6,CGCATAGC,0.0734 normalized occupancy
7,TGGGTGAA,0.0791 normalized occupancy
8,TAGCATCA,0.0821 normalized occupancy
9,GCTACCAA,0.0737 normalized occupancy
10,ATCCACAA,0.077 normalized occupancy
11,GATCTTGC,0.0794 normalized occupancy
12,AGGCTACA,0.0725 normalized occupancy
13,ACGCCTGG,0.0735 normalized occupancy
14,AAGACAGG,0.0727 normalized occupancy
15,CGCGCTTC,0.0753 normalized occupancy
16,CTTACAAC,0.0757 normalized occupancy
17,AATGCGCC,0.0731 normalized occupancy
18,GCCAACCC,0.08 normalized occupancy
19,ACAACTAA,0.0755 normalized occupancy
20,ATAGCGAA,0.0727 normalized occupancy
21,CGTGGGAC,0.096 normalized occupancy
22,CAGAAGAC,0.0718 normalized occupancy
23,ACTAACAT,0.0807 normalized occupancy
